Compounds with a hit are over-represented: about 19% of the library has one in this group of screens.
HT1080 IDH1KD tx: HT-1080 IDH1 knockdown cell toxicity (counter line). AID 686971. Potency, µM (highest dose often 46.1 µM), for the others: top-dose activity, negative = toxicity, most hits filed as cytotoxic. HT-1080 IDH1 knockdown viability, ATP luminescence, 48 h. 2% of 360,000 active;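 further: potency means the concentration at half of the fitted maximal effect; 0% = DMSO wells and -100% = cell-free medium wells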
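Luminescent ATP read-out (CellTiter-Glo, 10 min at room temperature) after 48 h compound exposure at 37 °C gave viability of IDH1-knockdown HT-1080 cells. Activity was normalised to DMSO and cell-free wells, then fitted as concentration-response curves.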
ELG1 repair inh: inhibitors of ELG1-dependent DNA repair in HEK293T cells | Potency, µM (titrated, usually from 46.1 µM), for the others: at the highest dose activity change, negative = inhibition, hits mostly inhibitors | 2.3% of 330,000 active | HEK293T ELG1-luciferase reporter, luminescence, 16 h; DNA damage induced by 5-fluorouridine; further: potency means the concentration at half of the fitted maximal effect; nearly all actives have a fitted effect of over 55% in size
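DMSO vehicle served as the neutral condition. Each well held 2,000 cells given 5-fluorouridine plus compound; after 16 hr at 37 °C/5% CO2, ONE-Glo was added and luciferase measured 30 min later.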
HT1080NT lethal: kills 2HG-producing HT-1080-NT fibrosarcoma cells | HT-1080-NT fibrosarcoma viability, CellTiter-Glo ATP luminescence, 48 h | Potency, µM (doses to about 46.1 µM), for the others: at the top dose activity, negative = less viability, most hits filed as cytotoxic | 1.6% of 360,000 active | AID 686970;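 further: NT is the 2HG producing partner of a matched IDH1 knockdown line; potency means the concentration at half of the fitted maximal effect; 0% = DMSO-treated cells and -100% = media-only wells without cells; nearly all actives have a fitted effect of over 55% in size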
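Viability of the 2HG-overproducing fibrosarcoma line after 48 hours of compound exposure at 37 degrees C was determined by luminescence with CellTiter-Glo, and concentration-effect curves were then fitted and categorized.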
IL-1B inflam inh: blocks inflammasome-driven IL-1 beta release | AID 743279 | 4.7% of 360,000 active | activity change, % at 57.5 µM | THP-1 LPS/ATP IL-1B secretion, AlphaLISA, 16 h; stronger effect = lower value; in the data active means activity change below about -50%; inconclusive means mostly about -30% to -49%
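Secreted IL-1B measured by AlphaLISA bead assay after 16 h compound exposure of THP-1 cells; compounds (final up to 57.5 uM) added 1 h before LPS (250 ng/mL) and ATP (1.25 mM) stimulation; lower signal means less secretion.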
DT40 TDP1 CPT: growth inhibition of DT40 Tdp1-/-;hTDP1 cells with camptothecin (screen for TDP1 inhibitors). chicken DT40 Tdp1-/-;hTDP1 cells + 20 nM CPT, ATP luminescence, 48 h. Potency, µM (titrated, usually from 46.2 µM), inactives show at the top dose activity change, negative = growth inhibition, most hits filed as inhibitors. 12% of 420,000 active. AID 686979; further: potency means the concentration at half of the fitted maximal effect; nearly all actives have a fitted effect of over 55% in size
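Chicken DT40 Tdp1-/- cells stably complemented with human TDP1 were seeded at 400 cells/well in medium containing 20 nM camptothecin, exposed to pin-transferred compounds, and grown at 37 °C for at least 48 hr. Viability was read as ATP luminescence.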
TDP1 cell noCPT: qHTS for Inhibitors of human tyrosyl-DNA phosphodiesterase 1 (TDP1): qHTS in cells in absence of CPT; 15% of 420,000 active; DT40 Tdp1-/- hTDP1 cells, no CPT, ATP luminescence, 48 h; Potency, µM (titrated, usually from 46.2 µM), for inactives: at the highest dose activity change, negative = growth inhibition, actives largely listed as inhibitors; AID 686978, 2013; further: potency means the concentration at half of the fitted maximal effect; nearly all actives have a fitted effect of over 55% in size
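Compound effects on proliferation are scored in DT40 Tdp1-/-;hTDP1 cells in the absence of CPT. ATP levels (CellTiter-Glo luminescence) are recorded after a ≥48 hr, 37 °C incubation.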
The depositor's hits bear a star; ? = inconclusive; . = not tested or not shown; [ ] = dose if it differs, or a comment. Unless noted, the call rests on the fitted dose curve; in most records, active means well fitted curve in the direction sought with a large enough effect; inconclusive means small, poorly fitted or top-dose-only effect, or another doubt; inactive means no such curve, though single readings can be large; an effect the other way counts as inactive or inconclusive. Unless noted, on the % scale 0 is the no-effect control and ±100 the full control effect.

SMILES	HT1080 IDH1KD tx	ELG1 repair inh	HT1080NT lethal	IL-1B inflam inh	DT40 TDP1 CPT	TDP1 cell noCPT
Cc1ccc2nc(N3CCN(S(=O)(=O)c4ccc(C)c(Cl)c4)CC3)c(C#N)cc2c1	?	?	?	10.3	20.6µM*	20.6µM*
COC(=O)C1=C(C)N(c2ccc(Cl)c(Cl)c2)C(=O)C1	?	3.5%	14.6µM*	-18.5	5.17µM*	5.17µM*
Cc1ccccc1NC(=S)NC1CCN(Cc2ccccc2)CC1	-0.2%	-29.5%	10.3%	-0.7	-28.3%	-37.6%
CNC(=O)CSc1cn(CC(=O)N2CCCCCC2)c2ccccc12	.	.	.	.	-15.9%	-14.9%
CCN1CCN(C(=O)C(C)Nc2ccc(OC)cc2OC)CC1 (stereo unspecified)	9.7%	1.2%	7.1%	17.8	-26.8%	-16.7%
CCCC(=O)N1CCCC(c2cc(C(=O)NCc3ccccc3)no2)C1 (stereo unspecified)	?	.	20.6%	0.6	-10.5%	-7.4%
CCNc1ncc2nc(CCc3ccccc3)c(=O)n(Cc3cccc(OC)c3)c2n1	.	.	.	.	-24.3%	-11.8%
Cc1cccn2c(=O)c3cc(S(=O)(=O)c4ccccc4)c(=N)n(CC4CCCO4)c3nc12 (stereo unspecified)	12.8%	?	15.6%	6.6	?	11.6µM*
CC1(C(=O)Nc2ncc(Cc3ccc(Br)cc3)s2)Cc2ccccc2C(=O)O1 (stereo unspecified)	.	.	.	.	23.1µM*	23.1µM*
COc1ccccc1COc1cccn2c(N(C)C(=O)CCC3CCCC3)c(C)nc12	?	.	?	-21.1	18.4µM*	14.6µM*
CCC(Sc1nc2cc3c(cc2c(=O)n1Cc1ccco1)OCO3)C(=O)Nc1ccccc1OC (stereo unspecified)	-2.6%	?	-13.9%	-21.5	8.2µM*	8.2µM*
CCN(CC)CCN(C)Cc1nc(C(c2ccccc2)c2ccccc2)no1	-4.2%	6.3%	-1.1%	-64.2*	-3.0%	-0.6%
CCc1noc(C)c1C(=O)NNC(=O)c1ccc(N(CC)CC)cc1	4.2%	7.9%	-3.5%	-2.6	1.1%	-7.4%
COc1ccc(OC)c(C(=O)NC(CC(N)=O)c2ccc(N3CCC(Cc4ccccc4)CC3)c([N+](=O)[O-])c2)c1 (stereo unspecified)	8.4%	-13.4%	15.4%	-1.2	-26.4%	-16.8%
Cc1cc(C)c2c(N)c(C(=O)Nc3ccc(C)c(C)c3)sc2n1	9.9%	?	13.7%	-5.4	-8.8%	?
CCc1ccc(OCC(=O)Nc2ccc3c(c2)c2ccccc2n3CC)cc1	.	.	.	.	?	-27.4%
Cc1cc(C)c(C)c(OCCN2CCOCC2)c1	1.0%	2.1%	-5.0%	39.6	0.8%	6.3%
CCN(C(=O)COC(=O)CCOc1ccc(C(C)(C)C)cc1)c1c(N)n(Cc2ccccc2)c(=O)[nH]c1=O	3.0%	.	5.5%	-16.0	11.6µM*	3.66µM*
O=C(NCC(c1cccnc1)N1CCN(Cc2ccccc2)CC1)C(=O)Nc1cccc(Cl)c1 (stereo unspecified)	.	.	.	.	14.6µM*	13µM*
Cc1ccc(C)c(NC(=O)C2CCCN(c3ncnc4onc(C)c34)C2)c1 (stereo unspecified)	.	.	.	.	11.6µM*	10.3µM*
COc1ccc2c(c1)Sc1ccccc1N2	?	?	-10.6%	-25.1	?	16.4µM*
C[C@@H]1CN([C@H](C)CO)C(=O)c2cc(NC(=O)Nc3ccc(C(F)(F)F)cc3)ccc2O[C@H]1CN(C)Cc1ccc(Cl)c(Cl)c1	?	?	?	-79.9*	?	20.6µM*
CC(=O)c1ccc(NC(=O)NC2CCCCCCC2)cc1	-1.3%	?	8.5%	-66.0*	?	-21.9%
Cc1nn(C(C)C(=O)NC2CCC(C)CC2)c(=O)c2cc3sccc3n12 (stereo unspecified)	.	.	.	.	14.6µM*	?
Cc1cc(/C=N/Nc2ccc([N+](=O)[O-])cn2)c(C)n1-c1ccc(C(=O)O)cc1	-19.5%	-11.4%	-9.0%	0.0	-8.9%	-28.3%
NC1CONC1=O (stereo unspecified)	.	.	.	.	-17.9%	?

Bioassay records deposited in PubChem by National Center for Advancing Translational Sciences (NCATS).
